Measurements from PubChem BioAssay AID504444 (National Center for Advancing Translational Sciences (NCATS), 2011).
Values joined by “and” are separate entries in the source; they are usually repeats but may differ in a detail not shown here. Equal entries are not always repeated. Out of some 360,000 compounds screened, about 7,500 (2.1%) were called active. Not shown: some 20% with an inconclusive outcome. The sample holds actives, similar compounds and a random draw of the others, so the mix is not that of the screen. Calls come from the whole dose curve; as a rule, active = well fitted inhibition curve with a large enough effect; inconclusive = small, poorly fitted or top-dose-only effect, or effect the other way; inactive = flat fitted curve, though single readings scatter. Some structures have more than one record in an assay (separate samples or runs), and their calls can disagree.

Assay: Nrf2 qHTS screen for inhibitors; note: nearly all actives have a fitted effect of over 60% in size
Settings: A549 ARE-Fluc reporter, luciferase luminescence, 18-24 h; series mostly up to 46 µM; activity change, negative = inhibition: at the top concentration
In short: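 In this cell-based qHTS, ARE-driven firefly luciferase in A549 cells reports Nrf2 activity; the luminescent signal after BugLite lysis is the measured value, with a prior CellTiter-Fluor read for cell health.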
% is set by controls: 0 for no effect and ±100 for the full control effect; potency is the fitted concentration of half-maximal effect.

SMILES	activity change, negative = inhibition	Potency
Cc1cc(C(=O)OCC(=O)Nc2nnc(C(C)C)s2)c2ccccc2n1	-6.29% (inactive)	
COc1ccc(-c2noc(CCC(=O)N(C)c3ccccc3C)n2)cc1		20.6 µM (active)
CN(Cc1cccnc1)C(=O)c1cc(COc2ccc3ncccc3c2)on1		4.61 µM (active)
COc1cc(/C=C/C(=O)OCC(=O)N2CCOCC2)ccc1OCC#N	9.99% (inactive)	
Cc1ccc(-c2cnc(NCc3ccc(C(C)C)cc3)n2C)cc1	-27.5% (inactive)	
COc1ccc(CNC(=O)COc2ccccc2C(=O)c2cnn(-c3ccccc3)c2)cc1OC	-7.75% (inactive)	
Cc1ccc(Nc2c(-c3ccc(Cl)cc3)nc3sccn23)c(C)c1	11.2% (inactive)	
COc1ccc2c(c1)CCc1c(C(=O)Nc3cc(C)ccc3O)noc1-2	10.4% (inactive)	
Cc1cccc(Nc2nc(C)nc(N)c2S(=O)(=O)c2ccccc2)c1	-16% (inactive)	
Cc1ccc(C)c(N2CCN(C(=O)Cn3ncn4cccc4c3=O)CC2)c1		23.1 µM (active)
CCC(CO)Oc1cc(NCc2ccccc2)c2ncn(C3CCCC3)c2c1 (configuration not stated)	-19% (inactive)	
O=C(Cc1cccs1)N1CCCC(c2nc(-c3ccc(S(=O)(=O)N4CCCC4)cc3)no2)C1 (configuration not stated)		23.1 µM (active)
COc1cc2c(-c3ccc4c(c3)OCO4)c(-c3ccsc3)oc(=O)c2cc1OC	-4.58% (inactive)	
CCCCn1nc(C(=O)Nc2cccc(C(=O)NC3CC3)c2)c2ccccc2c1=O	-23.9% (inactive)	
Cc1ccc(S(=O)(=O)NC(N)=NCCC[C@@H](NC(=O)CNC(=O)c2ccccc2)C(=O)Nc2cc(C(F)(F)F)ccc2Cl)cc1	4.08% (inactive)	
Cc1ccc(-c2ccc(=O)n(Cc3ccc(F)cc3Cl)n2)cc1	-26% (inactive)	
Cc1cc(C)cc(NC(=O)CSc2nc3nccnc3c(=O)n2CCc2c[nH]c3ccccc23)c1	-0.502% (inactive)	
CCC1CCCCN1Cc1c(O)ccc2c(=O)c(Oc3ccccc3Cl)c(C(F)(F)F)oc12 (configuration not stated)	1.23% (inactive)	
COc1cc(Cl)ccc1Nc1ncc(C(=O)N2CCN(c3ccccc3OC)CC2)c2ccccc12	1.91% [at 9.27 µM] (inactive)	
O=C(Nc1cccc(Cl)c1N1CCOCC1)c1cccnc1	-6.75% (inactive)	
C/C(CC(=O)Nc1ccc(C)cc1C)=N\NC(=O)C(C)C	-7.5% (inactive)	

SMILES	activity change, negative = inhibition	Potency
COCCOC(=O)C1=C(C)NC(=O)NC1c1ccc(Cl)cc1 (configuration not stated)	-1.05% (inactive)	
CCOc1ccc(CNC(=O)C2CCN(c3nnc(-n4cccc4CNc4ccc(C)cc4)s3)CC2)cc1OC	-8.96% (inactive)	
CN(Cc1cncn1C)c1ncnc2ccc(-c3ccc4c(c3)OCO4)cc12	0% (inactive)	
COc1cc(O)c2c(=O)c3c(O)c(O)ccc3oc2c1OC	12.7% (inactive)	
Cc1cc2n(n1)C(c1cc(C(C)(C)C)c(O)cc1O)Nc1ccccc1-2 (configuration not stated)	9.52% (inactive)	
CCCCNC(=O)CN1C(=O)NC(Cc2ccccc2)(Cc2ccccc2)C1=O	-31.4% (inactive)	
CC(OC(=O)c1cc2ccccc2[nH]1)C(=O)N(C)c1ccccc1 (configuration not stated)	-3.45% (inactive)	
O=C(NNC(=O)c1ccc(-c2ccccc2)cc1)Nc1ccccc1	26.6% (inactive)	
CC(C)=C1SC(N2CCN(c3ccc(C)c(Cl)c3)CC2)=NC1=O	-13.3% (inactive)	
CN(C)CCNC(=O)Nc1cccc(Cl)c1Cl	-2.8% (inactive)	
Cc1cc(N2CCCC2)ccc1NC(=O)COc1ccc(Cl)cc1	-11.4% (inactive)	
COc1ccc(C(=O)OCC(=O)N2CC(=O)Nc3ccccc32)cc1Br	-7.14% (inactive)	
CC(=O)c1ccc(OCC(O)CN2CCN(S(=O)(=O)c3cccc(Br)c3)CC2)cc1 (configuration not stated)	-24.4% (inactive)	
O=S(=O)(c1ccc(Br)cc1)c1nnn2c1nc(NC1CCCCCC1)c1sccc12	2.63% (inactive)	
OCCCNc1nccc(-c2cc(Nc3cccc(Cl)c3)ncn2)n1		2.06 µM (active)
Cc1ccc(OCc2nc(C#N)c(N3CCCC3)o2)cc1	-20.5% (inactive)	
CCOC(=O)c1c(C)n(S(=O)(=O)c2ccc(C)cc2C)c2ccc(NS(=O)(=O)c3ccc(C)cc3C)cc12	-14.8% (inactive)	
Cc1cccc(C(=O)OCC(=O)Nc2sc3c(c2C#N)CCC3)c1	1.47% (inactive)	
CCOc1cc(C(=O)N(Cc2ccccc2)c2ccc(C)cc2)ccc1OCC(=O)N1CCOCC1	-7.76% (inactive)	
CCCCN1CC(COc2ccccc2)Oc2cccc(F)c2S1(=O)=O (configuration not stated)	-1.14% (inactive)	
Cc1n[nH]c(C)c1S(=O)(=O)N1CCCC(C(=O)Nc2ccc(Br)cc2)C1 (configuration not stated)		inactive and 14.6 µM (active)

SMILES	activity change, negative = inhibition	Potency
O=C(Cn1cc(SCc2cccc(Cl)c2)c2ccccc21)N1CCCCC1	-21.2% (inactive)	
COc1ccc(-c2c(-c3cc(OC)cc(OC)c3)n(C)c3ccc(-c4ccn[nH]4)cc23)cc1		11.6 µM (active)
CC(C)(C)OC(=O)C[C@@H]1C/C=C\C[C@@H](CC(=O)N[C@H](CO)Cc2ccccc2)C(=O)NC[C@@H](c2ccccc2)OC1=O	8.52% (inactive)	
O=C(CCCCCCCC(=O)N1CCCCC1)N1CCCCC1	-7.85% (inactive)	
COc1ccc2[nH]c3nc(SCC(=O)NC4CC4)nnc3c2c1	0.184% (inactive)	
CCOC(=O)c1c(C)[nH]c(C)c1S(=O)(=O)N(C)CC(=O)N1CCN(c2ccccc2)CC1	-24.4% (inactive)	
Cc1cc(C)c(-c2csc(NC(=O)CCCc3nc4ccccc4c(=O)[nH]3)n2)c(C)c1		9.2 µM (active)
CC(C)NC(=S)N1CCN(C(c2ccccc2)c2ccccc2)CC1	13.5% (inactive)	
CC(=O)c1c(C)[nH]c(C(=O)OCC(=O)Nc2cc(S(=O)(=O)N3CCCCC3)ccc2C)c1C	-24% (inactive)	
CCC(C)N1C(=O)S/C(=C/c2ccc(Sc3nc4ccccc4[nH]3)o2)C1=O (configuration not stated)		0.731 µM (active)
COc1ccc(CCC(=O)c2ccc(OC)cc2)cc1	5.47% (inactive)	
CCCNC(=O)c1ccc(N2CCC3(CC2)CC(c2ccc(Cl)cc2)=NO3)c([N+](=O)[O-])c1		23.1 µM (active)
CN1CCN(C2(CNC(=O)COc3ccc(C(C)(C)C)cc3)CCCCC2)CC1	23.4% (inactive)	
NC(=O)C1CCN(C(=O)c2ccc(C(F)(F)F)cc2)CC1	-15.4% (inactive)	
Cc1ccc(S(=O)(=O)N2CCC(C(=O)N3CCCCCCC3)CC2)cc1	-5.3% (inactive)	
Cc1cc(-c2ccc(C)c(S(=O)(=O)NCCCN(Cc3ccccc3)C(C)C)c2)on1	2.12% (inactive)	
COc1cccc(CNc2nc(C(F)(F)F)nc3ccccc23)c1		23.1 µM (active)
CCOc1ccccc1CNC(=O)c1ccc(-n2c(C)cc3c2CCC(C)C3)cc1 (configuration not stated)	9.8% (inactive)	
CCOc1ccc(S(=O)(=O)N2CCCCC2)cc1NC(=O)CN1CCCC1c1cccs1 (configuration not stated)		8.2 µM (active)
COc1ccc(C2Nc3ccccc3C(=O)N2Cc2ccc(CNC(=O)CO)cc2)cc1COc1ccc(NC(C)=O)cc1 (configuration not stated)	-24.4% (inactive)	
